# Measurements published in PubChem BioAssay (NCI).
# The panel holds about 83,000 compounds, 20% with a hit somewhere; the sample as a whole holds those more often.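 Treatment: one concentration, 48 hours, 96-well format. Scoring: percent growth, with anything below 10 considered active.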 Unmarked numbers belong to inactive results. The source made the active and inactive calls.
# Assays:
# Assay in all cases: NCI-60 one-dose screen, 48 h (100 = growth as untreated, 0 = no growth, -100 = all killed)
# DU-145 prostate = conditions: 10 µM unless noted
# K-562 leukemia = conditions: 10 µM unless noted
# MALME-3M melanoma = conditions: 10 µM unless noted
# MDA-MB-231 breast = conditions: 10 µM unless noted
# RXF 393 renal = conditions: 10 µM unless noted
# SF-268 CNS = conditions: 10 µM unless noted
# SF-295 CNS = conditions: 10 µM unless noted
# SF-539 CNS = conditions: 10 µM unless noted
# UACC-257 melanoma = conditions: 10 µM unless noted
# M14 melanoma = conditions: 10 µM unless noted
# HCT-15 colon = conditions: 10 µM unless noted
# SNB-75 CNS = conditions: 10 µM
# SNB-19 CNS = conditions: 10 µM unless noted
# U251 CNS = conditions: 10 µM unless noted
# SK-MEL-5 melanoma = conditions: 10 µM unless noted
# UACC-62 melanoma = conditions: 10 µM unless noted
# LOX IMVI melanoma = conditions: 10 µM unless noted
# SK-MEL-28 melanoma = conditions: 10 µM unless noted
# PC-3 prostate = conditions: 10 µM unless noted
Compound,growth (DU-145 prostate),growth (K-562 leukemia),growth (MALME-3M melanoma),growth (MDA-MB-231 breast),growth (RXF 393 renal),growth (SF-268 CNS),growth (SF-295 CNS),growth (SF-539 CNS),growth (UACC-257 melanoma),growth (M14 melanoma),growth (HCT-15 colon),growth (SNB-75 CNS),growth (SNB-19 CNS),growth (U251 CNS),growth (SK-MEL-5 melanoma),growth (UACC-62 melanoma),growth (LOX IMVI melanoma),growth (SK-MEL-28 melanoma),growth (PC-3 prostate)
CNC(=S)NNC(=O)C1CC1,118%,92.9%,111%,114%,117%,109%,115%,104%,102%,99.9%,105%,96.5%,106%,109%,105%,111%,99.9%,113%,
C=C1CCC2C3(C)COC(c4c(OC)cccc4OC)OC3CCC2(C)C1C/C=C1/C(=O)OCC1O (stereo not given),21%,37.9%,109%,86.7%,-28.7% (active),67%,85.1%,66.7%,59.6%,39.9%,48.3%,50.8%,77.3%,35.4%,64.7%,58.9%,15.7%,97.3%,20.6%
CC(=O)Nc1scc[n+]1Cc1ccccc1,118%,99.1%,130%,115%,98.3%,110%,105%,104%,107%,98.5%,101%,106%,110%,106%,117%,114%,87.9%,109%,94.2%
C=C(C)[C@@H]1C[C@@H]2Cc3cc(Cl)ccc3N1O2,123%,97.7%,91.4%,99.2%,104%,106%,108%,99.6%,102%,95.3%,97.9%,99.2%,105%,94.5%,95.8%,94.9%,99.3%,108%,96.5%
Nc1ncnc2c1c(-c1ccc(Oc3ccccc3)cc1)nn2C[C@@H]1SSC[C@@H]1O,34%,2.87% (active),-7.41% (active),52%,37.7%,29.7%,38.3%,40.9%,14.6%,-85.1% (active),64.6%,5.33% (active),60.7%,37.5%,-86.4% (active),-81.1% (active),-20.5% (active),2.67% (active),55.4%
CCN(CC)CCOc1ccc(Cl)c(C)c1,107%,111%,94.4%,104%,104%,98%,118%,108%,99.5%,103%,104%,93.4%,101%,107%,,104%,101%,107%,101%
C=C[C@@H]1C[C@H](O)Cc2c(C)cc(C)cc2N1,102%,92%,103%,101%,108%,97.5%,91.9%,92.3%,97.6%,98.9%,101%,93.6%,109%,97.3%,96.2%,98.2%,77.6%,102%,88.6%
NC1=NN(O)C2=CC([N+](=O)[O-])C=CC2=N1 (stereo not given),114%,103%,137%,118%,115%,101%,117%,98.5%,94.8%,113%,101%,99.5%,119%,109%,109%,122%,83.7%,117%,86.5%
C[n+]1c(/C=C/c2c(O)ccc3ccccc23)ccc2ccccc21,49.1%,6.81% (active),40.4%,24.8%,37.9%,61.2%,40.6%,-14.9% (active),46.1%,34.3%,21.6%,49.9%,41.7%,17.3%,36%,44.6%,-65.1% (active),66.6%,25.4%
COc1ccc2c(c1)C(c1cc(OC)c3c(c1)OCO3)C1=C(COC1=O)N2 (stereo not given),3.41% (active),12%,54.2%,24.4%,-8.85% (active),32.2%,1.56% (active),5.62% (active),66.1%,5.65% (active),26.2%,43.6%,35.2%,20.3%,,46.7%,20.1%,60%,21.9%
COC(OC)c1ccccc1,110%,108%,99.7%,97%,101%,104%,112%,102%,92.2%,101%,105%,91%,121%,99.3%,107%,107%,88.2%,104%,93.1%
O=c1[nH]c(-c2ccccc2)nc(CN2CCCCC2)c1O,113%,112%,128%,102%,120%,105%,121%,108%,113%,108%,113%,96.3%,97.3%,103%,111%,98.6%,97.4%,111%,105%
COc1cc2c(c(OC)c1OC)-c1ccc(N)c(=O)cc1[C@@H](NC(C)=O)CC2,-28.8% (active),17.3%,58.4%,-9.55% (active),-5.16% (active),17.9%,17.7%,-14% (active),61.2%,-21.8% (active),11.8%,33.8%,34.2%,18%,-54.3% (active),30.8%,25%,61.8%,29.3%
C=C1CCC2C3(C)COC(c4ccccc4)OC3CCC2(C)C1/C=C/C1=CCOC1=O (stereo not given),14.9%,32.4%,105%,89.7%,-14.6% (active),73.2%,105%,63.6%,65.9%,53.4%,45.6%,51.7%,71.8%,40.1%,76.5%,58.8%,16.1%,98.1%,26.6%
C=C[C@@H]1C[C@H](O)Cc2cc(F)ccc2N1,102%,102%,91.7%,96.1%,106%,94%,101%,108%,96.1%,97%,96.4%,87.9%,104%,93.3%,93.3%,99.1%,94.2%,98.7%,97.2%
CCC(C)/C(=C\C#N)NCCCN/C(=C/C#N)C(C)CC (stereo not given),122%,98.8%,108%,103%,115%,113%,105%,97.1%,106%,96.1%,97%,92.1%,109%,104%,108%,104%,93.7%,111%,89.4%
CC(C)(C)OC(=O)NCCc1ccc(N=C=S)cc1,64.6%,57%,54.8%,88.4%,54.9%,71.9%,55.5%,69.2%,78.9%,75.3%,55.9%,42.4%,84.7%,75.4%,86.1%,54.8%,56%,69%,66.3%
